Bioassay records as filed in PubChem.
Hits are enriched below; roughly 2.4% of the tested compounds scored in any of these assays.
Cruzain Triton: inhibitors of Trypanosoma cruzi cruzain with detergent | P25779 | purified cruzain, Z-FR-AMC fluorescence, 0.01% Triton | Potency, µM, for the others: max response, negative = inhibition, usual class: inhibitors | 200,000 tested, 0.43% active | AID 1478;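 further: plate controls were neutral wells for no effect and buffer without enzyme for full effect; nearly all actives have a fitted effect of over 40% in size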
Target sequence (P25779 123-467 limits assumed): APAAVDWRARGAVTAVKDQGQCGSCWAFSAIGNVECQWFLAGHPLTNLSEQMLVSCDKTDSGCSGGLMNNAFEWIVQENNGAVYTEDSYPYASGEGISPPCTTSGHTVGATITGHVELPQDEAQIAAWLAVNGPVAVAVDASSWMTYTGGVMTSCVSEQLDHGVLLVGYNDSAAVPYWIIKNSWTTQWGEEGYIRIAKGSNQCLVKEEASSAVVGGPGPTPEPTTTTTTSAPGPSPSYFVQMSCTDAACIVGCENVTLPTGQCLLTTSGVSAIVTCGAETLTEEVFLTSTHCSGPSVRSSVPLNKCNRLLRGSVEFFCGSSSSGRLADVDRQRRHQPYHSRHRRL
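Cruzain (1.5 nM) preincubated 15 min at RT with compound in 100 mM sodium acetate pH 5.5, 5 mM DTT, 0.01% Triton X-100. Reaction started with 2 uM Z-FR-AMC; AMC fluorescence (ex 360/em 450 nm) change over 60 s gave rate.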
Cruzain noTriton: blocks cruzain activity in detergent-free assay; P25779; purified cruzain, Z-FR-AMC fluorescence, no detergent; 200,000 tested, 2.3% active; Potency, µM, for inactives: max response, negative = inhibition, actives largely listed as inhibitors;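 further: plate controls were enzyme without inhibitor for no effect and buffer without enzyme for full effect; nearly all actives have a fitted effect of over 40% in size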
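Detergent-free condition (0.00005% Triton X-100) in acetate buffer pH 5.5 with DTT. 1.5 nM enzyme and compound were pre-mixed 15 min, then 2 uM Z-FR-AMC substrate added; reaction progress from fluorescence change between first and third reads (60 s).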
Active calls of the source: *; ? = inconclusive. The call rests on the fitted dose curve; in most records, active means well fitted curve in the direction sought with a large enough effect; inconclusive means small, poorly fitted or top-dose-only effect, or another doubt; inactive means no such curve, though single readings can be large; an effect the other way counts as inactive or inconclusive. Potency means the concentration at half of the fitted maximal effect.

SMILES	Cruzain Triton	Cruzain noTriton
CCOc1ccccc1NC(=O)c1c(NC(=O)CNCc2ccco2)sc2c1CCC2	-1%	10µM*
COc1ccc2o/c(=N/NC(=S)Nc3ccccc3)c(C(N)=O)cc2c1	-12%	6.3µM*
CCc1ccc2nc(N3C(=O)C(O)=C(C(=O)c4ccco4)C3c3cccs3)sc2c1 (stereo not given)	25µM*	?
Cc1cc(NC(=O)CSc2nc3c(sc4ccccc43)c(=O)n2CCCN2CCOCC2)n[nH]1	-13%	-22%
Nc1cccc(-c2cn3ccsc3n2)c1	-2%	10%
Cc1ccc(OCC(=O)Nc2cccc(C(=O)OCc3cc(=O)n4nc(C)sc4n3)c2)cc1	1%	-9%
COc1ccc(CC(=O)Nc2nnc(-c3cccc([N+](=O)[O-])c3)s2)cc1	0%	?
CCOc1ccc(NC(=O)COC(=O)c2ccc3c(c2)C(=O)N(CCc2ccccc2)C3=O)cc1	-3%	?
Cc1cc(C)cc(-n2c(SCC(=O)NCc3ccc(F)cc3)nc3c([nH]c4ccccc43)c2=O)c1	-1%	5%
O=C(Nc1ccccc1)N(CCc1nc2ccccc2[nH]1)C1CCCC1	0%	-6%
O=[N+]([O-])c1ccc(Nc2ccccc2)cc1	-10%	-11%
COc1ccc(Cl)cc1NC(=O)c1cc2c(s1)-c1ccccc1OC2	-3%	-1%
CC1=CC(C)(C)N(C(=O)CN2C(=O)c3ccccc3C2=O)c2ccc(C)cc21	-5%	-7%
COc1cc2ncc3c(-c4ccccc4)nn(CC(=O)NC4CCCCC4)c3c2cc1OC	0%	-13%
COc1ccc(-c2nn(-c3ccccc3)cc2/C=N/NS(=O)(=O)c2ccccc2)cc1	-1%	?
Cc1ccc(/C=C2/CCc3c([nH]c4ccccc34)C2=O)cc1	6%	32µM*
CC(C)CCn1c(=O)c2sccc2n2c(CCCC(=O)Nc3ccc(C(C)C)cc3)nnc12	0%	-12%
N#Cc1c(-c2ccco2)nc(SCC(=O)Nc2cccc(Cl)c2)[nH]c1=O	-20%	1%
CCCCCCNC(=O)c1c(O)c2ccccc2[nH]c1=O	0%	25µM*
COc1cc(NC(=O)c2ccc(NC(=O)N3CCSc4ncccc43)cc2)cc(OC)c1	-9%	-1%
Cc1nc2c(ccc3nc(NC(=O)c4ccc5c(c4)OCCO5)sc32)s1	14µM*	2%
Cc1ccccc1NC(C)C(=O)N/N=C/c1ccccc1OCc1cccc(Br)c1 (stereo not given)	0%	32µM*
Cc1cc(-c2nc3ncccc3o2)ccc1N	28µM*	?
CCSc1nnc(NC(=O)C2Cc3ccccc3CN2S(=O)(=O)CC)s1 (stereo not given)	-9%	-6%
O=C(NCCc1ccccc1Cl)c1ccc(Cn2c(=O)c3cccn3c3cccnc32)cc1	2%	-2%
SMILES	Cruzain Triton	Cruzain noTriton
COc1ccc(C(=O)Nc2oc(-c3ccccc3)c(-c3ccccc3)c2C#N)cc1	-2%	32µM*
COc1ccc(C(=O)c2sc3nc(C)cc(-c4cccs4)c3c2N)cc1	-5%	?
COc1ccc(C2=CSC3=C(C(=O)c4cccc(S(=O)(=O)N(C)C)c4)CCN23)cc1	-8%	25µM*
COc1ccccc1/C=C/c1nc(C#N)c(N(C)C)o1	14µM*	?
CC(C)c1ccc(C2N3CCCN23)cc1 (stereo not given)	-2%	-6%
COc1cc(C(=O)N2CCC(c3nc4ccccc4o3)CC2)cc(OC)c1OC	0%	10%
CCN1CCc2nc(NC(=O)CC(c3ccccc3)c3ccccc3)sc2C1	0%	32µM*
CCNc1ncc2nc(C)c(=O)n(C)c2n1	-14%	-22%
COc1cc(/C=C/C(=O)OCC(=O)Nc2cc(C(F)(F)F)ccc2N2CCOCC2)ccc1O	-6%	-7%
CCc1c(-c2ccccc2)nc2ccccc2c1C(=O)NCCc1ccccc1	0%	5%
O=C(CSc1nccn1-c1ccc(F)cc1)Nc1ccc(OC(F)(F)F)cc1	-10%	?
Cc1ccc(C)c(N2CCN(C(=O)CCc3c(C)nn(-c4ccc(N5CCCC5)nn4)c3C)CC2)c1	-4%	25%
COc1ccc(CNC(=O)Cn2c(=O)c3cccn3c3ccccc32)cc1	-2%	32µM*
CCn1nc(C)c2c(-c3ccccc3)cc(=O)n(C(C)C(=O)NCc3ccccc3OC)c21 (stereo not given)	-7%	15%
CCOc1ccc(C2c3[nH]c4ccccc4c3CCN2C(=O)CSCc2ccc(F)cc2)cc1 (stereo not given)	2%	10µM*
COc1ccc(NC(=O)c2cc(S(=O)(=O)N3CCCC(C)C3)cn2C)c(OC)c1 (stereo not given)	-4%	9%
Cn1c(=O)c2cc(S(=O)(=O)Nc3ccc4c(c3)OCO4)ccc2n(C)c1=O	5%	-8%
CCC(/C=N/Nc1ccc(S(=O)(=O)N2CCCC2)cc1[N+](=O)[O-])CC	-1%	20µM*
Cc1ccc(-n2c(SCC(=O)Nc3ccc4c(c3)OCO4)nc3c([nH]c4ccccc43)c2=O)cc1	-4%	13µM*
O=C(CN1C(=O)c2ccccc2C1=O)[C@@H](O)CN1C(=O)c2ccccc2C1=O	-2%	-7%
COc1cc(NC(=O)C2CCN(C(=O)c3sc4nc[nH]c(=O)c4c3C)CC2)cc(OC)c1OC	-1%	-5%
CCc1ccc(C(=O)c2cn(CC(=O)Nc3ccc4c(c3)OCCO4)c3ccc(CC)cc3c2=O)cc1	-1%	4%
CNC(=O)c1cc2c(=O)n3cccc(C)c3nc2n(C(C)C)c1=N	25µM*	?
O=C(COC(=O)C1CC(=O)N(c2ccccc2)C1)c1ccccc1 (stereo not given)	2%	0%
Cc1ccc(-n2nnnc2C(Cl)c2nnnn2-c2ccc(C)cc2)cc1	-1%	5%
SMILES	Cruzain Triton	Cruzain noTriton
Cc1cc(Br)ccc1NC(=O)COc1cc(=O)n(C)c2ccccc12	0%	-13%
COc1ccccc1-n1c(SCC(=O)Nc2ccc(F)cc2)nc2c(c1=O)SCC2	-28%	-18%
CCN(C(=O)CSc1ncc(S(=O)(=O)c2ccc(C)c(Cl)c2)c(=O)[nH]1)c1cccc(C)c1	-17%	?
Clc1ccc2nc(N3CCN(c4ccccc4)CC3)sc2c1	0%	20µM*
COc1cc(/C=N/Nc2ccccc2)ccc1OC(=O)c1cccs1	-3%	13µM*
S=C(Nc1ccc(Oc2ccc(NC(=S)NC3CCCCC3)cc2)cc1)NC1CCCCC1	-1%	4µM*
CC1=C(C(=O)OCC2CCCCC2)C(c2ccc(Cl)cc2)CC(=O)N1 (stereo not given)	-14%	9%
CCOC(=O)C1=C(CSc2nc(-c3ccccc3)ccc2C#N)OC(N)=C(C#N)C1c1cccnc1 (stereo not given)	-5%	?
COc1cccc(-c2ccc3ncnc(Nc4ccccc4)c3c2)c1	-2%	23%
N#C/C(=C\c1cccc(Oc2ccc(C(F)(F)F)cc2[N+](=O)[O-])c1)c1nc2ccccc2[nH]1	2%	-11%
O=C(SCc1cccc2ccccc12)c1ccc(Cl)cc1	0%	-10%
O=C(CCN1CCc2ccccc2CC1)c1ccc2c(c1)OCCO2	?	16µM*
N#C/C(=C\c1cn(CCOc2ccccc2)c2ccccc12)C(=O)NCc1ccco1	14%	1%
COc1ccc(CCNc2nc(-c3ccc(OC)c(OC)c3)cc(C(F)(F)F)n2)cc1OC	-11%	?
O=C(Cc1ccccc1)NNC(=O)Nc1ccc(Cl)c(Cl)c1	0%	-1%
O=C(Cn1c(=O)c2ccccc2n(CC(=O)Nc2ccc(Cl)cc2)c1=O)NCCc1ccccc1	0%	13µM*
O=C(COc1ccccc1-c1nc(-c2ccccc2)no1)Nc1ccc([N+](=O)[O-])cc1	-5%	-9%
